Luc counter = Kinase-Glo luciferase inhibition (counter-screen) | Q27757 | Kinase-Glo luciferase, ATP luminescence, 8 min | Potency, µM (top dose mostly 38.3 µM), inactives show at the top dose activity change, negative = inhibition, most hits filed as inhibitors | 200,000 compounds, 0.28% hits | AID 1379; note: % is set by controls: 0 for no effect and ±100 for the full control effect; nearly all actives have a fitted effect of over 60% in size
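Luminescence was the read-out, taken after 8-minute incubation at ambient temperature. Luciferase turned over luciferin with 10 uM ATP in imidazole pH 7.2 buffer containing KCl, MgCl2, Tween 20 and BSA.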
ELG1 genotox = induces genotoxicity in HEK293T cells with luciferase-tagged ELG1. Potency, µM (top dose mostly 46 µM), without a hit: at the top dose activity change, positive = activation, usual class: activators. 330,000 compounds, 1.3% hits. HEK293T ELG1-luciferase reporter, luminescence, 16 h; note: % of control where 0% means no effect; nearly all actives have a fitted effect of over 60% in size
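Luminescence read-out: rising ELG1-luciferase signal, reflecting elevated ELG1 protein under genetic stress, flags genotoxic compounds. Cells were treated for 16 hr at 37 °C before ONE-Glo detection.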
Rab9 promoter act = Rab9 promoter activation; Huh7 Rab9 promoter-luciferase reporter, luminescence, 24 h; Potency, µM (doses to about 9.22 µM), inactives show top-dose activation, negative = inhibition, usual class: activators; 320,000 compounds, 2.8% hits; AID 485297; note: % of control where 0% means no effect; nearly all actives have a fitted effect of over 60% in size
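Cell-based reporter: Huh7 stable for Rab9 promoter-driven luciferase, plated in reduced-serum medium with 10% FBS at 1500 cells/well, compound-treated 24 h at 37 °C, luminescence read after 10 min reagent.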
FLuc modulator = inhibits or activates purified firefly luciferase, miR-21 counter-screen; 360,000 compounds, 6.9% hits; Potency, µM (titrated, usually from 57.5 µM), for inactives: at the top dose activity change, negative = inhibition, hits mostly inhibitors; purified FLuc, Km substrates, luminescence inhibition; P08659;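 note: plate controls were vehicle for no effect and reference inhibitor for full effect; nearly all actives have a fitted effect of over 55% in size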
Target sequence (P08659 whole entry, looked up): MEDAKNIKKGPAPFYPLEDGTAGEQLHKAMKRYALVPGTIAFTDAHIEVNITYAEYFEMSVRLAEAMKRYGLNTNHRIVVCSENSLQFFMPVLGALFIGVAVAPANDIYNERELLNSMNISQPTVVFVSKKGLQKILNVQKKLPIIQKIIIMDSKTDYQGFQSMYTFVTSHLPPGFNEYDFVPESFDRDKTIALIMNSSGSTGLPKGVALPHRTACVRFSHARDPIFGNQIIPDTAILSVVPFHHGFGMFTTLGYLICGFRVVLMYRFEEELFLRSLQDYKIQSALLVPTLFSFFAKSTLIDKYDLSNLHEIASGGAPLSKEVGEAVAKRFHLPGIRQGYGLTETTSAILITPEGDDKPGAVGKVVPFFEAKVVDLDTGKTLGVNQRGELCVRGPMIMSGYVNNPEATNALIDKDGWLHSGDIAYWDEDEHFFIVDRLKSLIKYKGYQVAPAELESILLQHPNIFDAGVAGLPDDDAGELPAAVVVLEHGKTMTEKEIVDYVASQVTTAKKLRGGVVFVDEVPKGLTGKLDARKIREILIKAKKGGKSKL
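Biochemical qHTS of compounds, final roughly 60 µM downward over six points, against 10 nM purified firefly luciferase using Km concentrations of substrates (10 uM D-luciferin, 10 uM ATP) in Tris acetate pH 7.5 buffer; luminescence output.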
NPC1 promoter act = NPC1 promoter activation | Huh7 NPC1 promoter luciferase reporter, 24 h | Potency, µM (titrated, usually from 9.22 µM), without a hit: at the highest dose activation, actives largely listed as activators | 320,000 compounds, 2.4% hits | AID 485313; note: % of control where 0% means no effect; nearly all actives have a fitted effect of over 60% in size
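Luminescence read-out of NPC1 promoter-driven luciferase in stably transfected Huh7 cells; compounds delivered in DMSO and left 24 h at 37C, 5% CO2, qHTS titration format.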
SMN2 splice up = increases expression of the SMN2 splice variant. HEK293 SMN2-luciferase splicing reporter, luminescence, 30-36 h. Potency, µM (titrated, usually from 46.1 µM), for the others: at the top dose activity change, positive = activation, usual class: activators. 210,000 compounds, 2.8% hits; note: % of control where 0% means no effect; nearly all actives have a fitted effect of over 55% in size
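qHTS luciferase splicing reporter: luminescence rises when SMN2 exon 7 is included in transfected HEK293 cells. Compound exposure lasted 30-36 h at 37C, with 4.5 mM final sodium butyrate as control, followed by a ONE-Glo read.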
Starred values were filed as active, the others as inactive; ? = inconclusive; . = no result given; [ ] = dose if it differs, or a comment. This is a sample that favours compounds with a hit; in the whole collection about 7.5% have one here. Calls come from the whole dose curve; as a rule, active = well fitted curve in the direction sought with a large enough effect; inconclusive = small, poorly fitted or top-dose-only effect, or another doubt; inactive = no such curve, though single readings can be large; an effect the other way counts as inactive or inconclusive. Potency is the fitted concentration of half-maximal effect.

SMILES	Luc counter	ELG1 genotox	Rab9 promoter act	FLuc modulator	NPC1 promoter act	SMN2 splice up
Cc1ccc(C(=O)NCCn2cc(SCC(=O)Nc3cc(C)on3)c3ccccc32)cc1	-1%	?	?	5.4µM*	0%	-66%
CC(C)C(NC(=O)c1ccc(C(C)(C)C)cc1)C(=O)OCC(=O)NC(=O)Cc1ccccc1 (stereo not drawn)	0%	0%	-4%	21µM*	1%	17%
O=c1c2c3c(sc2ncn1/N=C/c1ccncc1)CCCC3	-2%	-2%	0%	?	0%	4%
Cc1cccn2c(=O)nc(SCC(=O)c3ccccc3)nc12	.	21µM*	18%	-2%	17%	.
O=C(Nc1nc(-c2ccccc2)ns1)c1cccs1	2%	3%	?	15µM*	?	13µM*
O=C(Nc1c(C(=O)c2ccccc2)oc2ccccc12)c1cc(=O)c2ccccc2o1	.	.	.	-1%	.	4%
O=C1C2CC=CCC2C(=O)N1Cc1ccccc1 (stereo not drawn)	5%	0%	0%	3%	-4%	-18%
O=C(Nc1ccc(N2CCOCC2)c(Cl)c1)c1ccc(F)cc1	4%	2%	2.5µM*	13µM*	?	11µM*
CC1CCc2c(sc(NC(=O)c3cccs3)c2C(=O)O)C1 (stereo not drawn)	.	-5%	26%[1.84 µM]	6.7µM*	19%	.
COc1cccc(/C=C/c2nc(C#N)c(NCCc3ccc(OC)c(OC)c3)o2)c1	.	.	.	1%	.	-11%
CCOCCCNC(=O)C1CCN(c2nc3ccc(C)cc3[nH]2)CC1	.	.	.	0%	.	.
O=C(NCCO)c1ccc(-c2nnc(Nc3ccc(OC(F)(F)Cl)cc3)c3ccccc23)cc1	.	.	.	1%	.	-92%
O=c1c2ccccc2nc(/C=C/c2ccc3c(c2)OCO3)n1CCCO	-4%	2%	13%	?	14%	-16%
COc1ccc(C(=O)N/N=C/c2cc3ccccc3[nH]c2=S)cc1	-6%	0%	9%	?	4%	-17%
CCN(CC)c1ccc(/C=N/Nc2ccc(C)cc2)c(O)c1	1%	9%	19%	?	14%	6%
CCn1nc(C)c(/C=N/NC(=O)c2c[nH]c3ccccc23)c1C	-4%	?	3.5µM*	?	?	18µM*
COc1ccc(-c2nn(CC(=O)NCc3ccccc3)c3c2cnc2ccc(F)cc23)cc1	.	.	.	0%	.	.
O=C(O)c1ccc(-c2ccc(-c3ccccc3)cc2)o1	1%[39.9 µM]	.	.	.	.	.
CC(NC(=O)COC(=O)c1ccc(N(C)C)cc1)c1ccccc1 (stereo not drawn)	1%	-7%	-5%	-8%	-3%	11%
CC(=O)c1cccc(NC(=O)c2noc3c2CCCC3)c1	.	.	.	11µM*	.	2.8µM*
Cc1[nH]c2ccccc2c1C(=O)C(=O)NC1CC(=O)N(c2cccc(F)c2)C1 (stereo not drawn)	.	.	.	3%	.	.
CC(C)c1cc(-c2nc(-c3cccc(Cl)c3)no2)n[nH]1	.	.	.	6.7µM*	.	.
O=C(Nc1ccc(NC(=O)c2cccs2)cc1)c1cccs1	.	?	?	-1%	?	.
CCOC(=O)c1ccc(NC(=O)CCc2nc(-c3ccc(C)cc3)no2)cc1	2%	23µM*	8%	1%	-2%	-101%
O=C(Nc1ccc(N2CCCC2)cc1)c1ccc(Br)o1	-17%	?	0.35µM*	11µM*	0.5µM*	?
SMILES	Luc counter	ELG1 genotox	Rab9 promoter act	FLuc modulator	NPC1 promoter act	SMN2 splice up
Cc1ccc(C(=O)Nc2nc(C)c(C(=O)N(C)C)s2)o1	.	?	?	?	29%	.
COc1ccc(C(=O)Nn2c(SCC(=O)c3ccccc3)nc3ccccc3c2=O)cc1	-9%	?	0.56µM*	6.7µM*	1.4µM*	-45%
COC(=O)c1ccc(NC(=O)CC(=O)Nc2ccc(C(=O)OC)cc2)cc1	.	2%	-3%	1%	-2%	.
O=C(OCc1nc2ccccc2s1)c1cc2ccccc2oc1=O	-1%	?	4%	19µM*	11%	-2%
O=C(Cn1ccn(-c2ccc(F)cc2)c(=O)c1=O)Nc1ccc(F)cc1	.	.	.	-2%	.	.
C[C@@H]1C[C@H](C)CN(S(=O)(=O)c2cc(Cl)c(Oc3ccc([N+](=O)[O-])cc3Cl)c(Cl)c2)C1	-5%[7.66 µM]	.	.	.	.	3%[9.22 µM]
CCC(N)(C(=O)O)c1ccc(C(=O)O)cc1 (stereo not drawn)	.	.	.	.	.	-2%
Cc1cccc(Nc2cc(C)nc3nc(-c4ccccc4)nn23)c1	.	.	.	-8%	.	-6%
O=C(Nc1nccs1)c1ccc(COc2ccccc2Br)o1	1%	?	?	19µM*	27%	-16%
Cc1ccccc1NC(=O)c1ccc2nccnc2c1	.	-6%	15%	?	-5%	.
CC(Cn1cncn1)NC(=O)c1cc(COc2cccc(C(F)(F)F)c2)on1 (stereo not drawn)	.	3%	20%	-13%	8%	.
CC(C)CCn1c(Oc2ccccc2F)nc2c1c(=O)n(C)c(=O)n2C	.	.	.	-8%	.	.
CN(C)c1ccc(/C=N/NC(=O)c2ccc(NC(=O)c3ccccc3)cc2)cc1	.	8%	12%	-17%	1%	.
O=C(c1cc(-c2ccccc2O)on1)N1CCOCC1	.	13µM*	?	12µM*	?	.
C/C(=N\Nc1nc2ccccc2[nH]1)c1ccc2c(c1)OCCO2	.	-4%	-5%	6µM*	-38%	.
Cc1ccc(Nc2nc3ccccc3s2)c(C)c1	-2%	2.1µM*	1.3µM*	0.6µM*	2µM*	2.5µM*
c1ccc(/C(=N/Nc2nc3ccccc3s2)c2ccccn2)cc1	0%[7.66 µM]	.	.	.	.	-17%[9.22 µM]
Cc1ccc(Cn2ccc(NC(=O)c3noc4c3CCCC4)n2)cc1	6%	21µM*	?	?	?	3%
COc1cccc(CSc2nc3ccncc3[nH]2)c1	.	-18%	2.8µM*	13µM*	1.6µM*	.
Cc1c(CC(=O)O)c(=O)oc2cc(OCc3ccc(F)cc3F)ccc12	.	3%	-2%	17µM*	1%	.
CN(C(=O)c1ccccn1)c1nnc(-c2cnccn2)s1	.	?	?	11µM*	?	.
CCOc1ccc(S(=O)(=O)N2CCN(C(=O)c3cc(C4CC4)nn3-c3ccccc3)CC2)cc1	.	-3%	0%	1%	-3%	.
Cc1cc(C)n2nc(SCc3nnc(SCc4ccccc4Cl)s3)nc2n1	4%	-1%	-4%	17µM*	-3%	-56%
Cc1nc(NCCO)c2nc(-c3ccccc3)n(CCCN(C)C)c2n1	2%	.	.	.	.	-13%
COc1cccc(-c2ccnc3c(-c4ccc(F)cc4)c(C)nn23)c1	.	.	.	8.5µM*	.	15%
Cc1ccc(Nc2ncnc3nc[nH]c23)cc1Cl	-11%	5.8µM*	3.2µM*	?	3.5µM*	?
Cc1ccc(S(=O)(=O)C(CNC(=O)C(=O)NCc2ccccc2C)c2cccs2)cc1 (stereo not drawn)	.	.	.	-10%	.	.

Screens: PubChem, National Center for Advancing Translational Sciences (NCATS)
